The source of these data is PubChem BioAssay AID1964107 (National Center for Advancing Translational Sciences (NCATS), 2024).

Structures are written as SMILES. Hit rate of the full screen: of about 31,000 compounds, about 360 (1.2%) were called active. Not shown: some 8% with an inconclusive outcome. The list comes from a sample in which actives are over-represented; it also holds similar structures and randomly drawn compounds. Unmarked numbers belong to inactive results. The call rests on the fitted dose curve.
On the % scale 0 is the no-effect control and ±100 the full control effect; potency means the concentration at half of the fitted maximal effect.

In the test the target is Polyprotein P1234 (Chikungunya virus (strain S27-African prototype)) (UniProt Q8JUX6). In words: Primary qHTS for inhibitors of NSP2Pro chikungunya virus (CHIKV). Further: nearly all actives have a fitted effect of over 60% in size. The following applies: FRET peptide cleavage, fluorescence 1 h; series mostly up to 24.9 µM; activity change, negative = inhibition: at the top concentration. An excerpt: PI: Natalia J. Martinez Ph.D. National Center for Advancing Translational Sciences (NCATS), National Institute of Health (NIH), Rockville, Maryland Chikungunya virus (CHIKV) is a mosquito-borne RNA virus that has emerged as one of the most important global arboviral threats in the last decade. Although the first CHIKV vaccine has recently been FDA approved for use in healthy adults at increased risk, to date, there are no available antiviral drugs for CHIKV infection. CHIKV nsP2 protease plays a crucial role in the processing of the viral polypeptide precursor to release enzymes required for viral replication, thus making it a promising drug target for antiviral discovery. Here, we established a high-throughput pipeline to identify small molecule inhibitors of nsP2 proteolytic activity. The pipeline is composed of a suite of 1,536-well in vitro assays to support quantitative high-throughput (qHTS) screening campaigns. Specifically, we developed a fluorescence resonance energy transfer (FRET)-based assay using a fluorogenic peptide substrate encompassing an endogenous cleavage site and purified recombinant protease domain (nsP2pro). Using this assay, we interrogated ~37,000 small molecules, including those in drug repurposing libraries as well as chemically diverse and medicinal chemistry-friendly compounds. Hits were selected for follow-up validation against full-length nsP2 and an additional peptide. FRET-based 1,536-well assays for papain, hepatitis C virus NS3-4A, and human furin proteases were implemented to characterize compound selectivity. […] Novel compounds were identified to be potential nsP2 inhibitors and molecular docking analyses were performed to explain the binding mode of selected hits. In vitro antiviral activity was evaluated for a subset of compounds using a high-throughput CHIKV infection assay. To our knowledge, the pipeline presented here is unprecedented for CHIKV antiviral discovery research.
Sequence of Polyprotein P1234 (Chikungunya virus (strain S27-African prototype)) (Q8JUX6 whole entry, looked up): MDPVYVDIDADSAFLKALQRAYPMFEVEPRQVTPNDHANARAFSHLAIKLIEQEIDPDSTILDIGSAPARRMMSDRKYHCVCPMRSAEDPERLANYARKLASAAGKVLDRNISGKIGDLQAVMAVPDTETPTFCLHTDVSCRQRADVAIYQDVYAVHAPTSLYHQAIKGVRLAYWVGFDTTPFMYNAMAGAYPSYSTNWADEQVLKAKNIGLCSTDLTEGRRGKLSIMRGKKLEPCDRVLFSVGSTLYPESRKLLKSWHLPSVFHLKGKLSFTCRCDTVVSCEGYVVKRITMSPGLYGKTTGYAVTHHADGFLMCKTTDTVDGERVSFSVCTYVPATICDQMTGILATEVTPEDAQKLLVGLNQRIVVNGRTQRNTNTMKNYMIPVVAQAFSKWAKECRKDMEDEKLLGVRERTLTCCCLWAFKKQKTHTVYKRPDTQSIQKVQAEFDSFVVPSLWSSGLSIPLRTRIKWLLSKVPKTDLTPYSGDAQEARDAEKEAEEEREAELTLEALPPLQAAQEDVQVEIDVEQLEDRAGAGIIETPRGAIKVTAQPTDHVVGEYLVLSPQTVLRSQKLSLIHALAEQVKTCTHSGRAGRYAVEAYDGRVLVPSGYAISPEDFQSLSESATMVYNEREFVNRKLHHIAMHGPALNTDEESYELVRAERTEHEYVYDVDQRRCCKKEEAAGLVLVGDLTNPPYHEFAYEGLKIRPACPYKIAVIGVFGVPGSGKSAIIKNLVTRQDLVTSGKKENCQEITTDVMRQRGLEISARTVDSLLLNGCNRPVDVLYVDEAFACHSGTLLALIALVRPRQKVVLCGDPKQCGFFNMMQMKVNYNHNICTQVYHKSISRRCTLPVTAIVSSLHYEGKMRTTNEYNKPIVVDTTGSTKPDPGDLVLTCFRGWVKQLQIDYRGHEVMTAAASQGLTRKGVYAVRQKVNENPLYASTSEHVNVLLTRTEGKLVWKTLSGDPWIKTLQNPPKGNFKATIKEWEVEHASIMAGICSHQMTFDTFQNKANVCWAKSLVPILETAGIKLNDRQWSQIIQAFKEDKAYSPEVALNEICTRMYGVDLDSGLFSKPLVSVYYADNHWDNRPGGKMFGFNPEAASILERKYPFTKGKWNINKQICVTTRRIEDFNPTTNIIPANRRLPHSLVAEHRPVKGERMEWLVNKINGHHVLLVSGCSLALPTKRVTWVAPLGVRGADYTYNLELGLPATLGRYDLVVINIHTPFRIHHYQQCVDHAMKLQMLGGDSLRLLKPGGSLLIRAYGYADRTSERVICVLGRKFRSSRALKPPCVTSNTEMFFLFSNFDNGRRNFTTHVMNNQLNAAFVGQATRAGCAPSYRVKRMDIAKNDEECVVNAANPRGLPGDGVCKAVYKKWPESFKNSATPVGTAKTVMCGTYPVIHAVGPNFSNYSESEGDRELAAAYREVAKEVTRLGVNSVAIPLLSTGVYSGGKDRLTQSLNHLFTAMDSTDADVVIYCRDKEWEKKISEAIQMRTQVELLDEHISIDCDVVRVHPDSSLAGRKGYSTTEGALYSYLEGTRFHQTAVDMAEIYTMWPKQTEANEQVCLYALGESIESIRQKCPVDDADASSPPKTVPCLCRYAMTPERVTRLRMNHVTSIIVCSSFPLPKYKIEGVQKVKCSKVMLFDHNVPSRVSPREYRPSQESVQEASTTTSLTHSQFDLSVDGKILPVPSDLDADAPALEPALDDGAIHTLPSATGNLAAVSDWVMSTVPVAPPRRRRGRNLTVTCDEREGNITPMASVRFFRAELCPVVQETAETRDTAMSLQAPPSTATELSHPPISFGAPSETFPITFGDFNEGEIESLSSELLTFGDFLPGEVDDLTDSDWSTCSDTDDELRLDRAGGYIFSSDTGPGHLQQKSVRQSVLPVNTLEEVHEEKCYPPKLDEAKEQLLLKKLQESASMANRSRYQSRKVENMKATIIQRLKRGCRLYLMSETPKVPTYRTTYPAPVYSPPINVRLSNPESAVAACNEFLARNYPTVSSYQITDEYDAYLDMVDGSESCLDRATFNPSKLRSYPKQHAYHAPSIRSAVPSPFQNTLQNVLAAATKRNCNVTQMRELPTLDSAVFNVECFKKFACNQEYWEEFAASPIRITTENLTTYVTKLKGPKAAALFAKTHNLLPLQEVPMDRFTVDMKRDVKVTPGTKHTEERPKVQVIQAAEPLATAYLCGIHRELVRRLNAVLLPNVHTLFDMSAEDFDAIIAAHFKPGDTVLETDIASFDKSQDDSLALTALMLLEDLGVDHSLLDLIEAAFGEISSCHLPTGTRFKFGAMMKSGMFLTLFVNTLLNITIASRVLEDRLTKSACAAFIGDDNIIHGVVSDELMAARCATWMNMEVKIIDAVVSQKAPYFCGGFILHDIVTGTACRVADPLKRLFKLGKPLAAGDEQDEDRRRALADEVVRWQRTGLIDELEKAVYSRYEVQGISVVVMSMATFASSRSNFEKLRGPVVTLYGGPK
PROTOCOL TABLE (as described by Inglese J, Shamu CE and Guy RK. 2007) SEQUENCE No. (e.g., 1, 2, 3, etc.); […] (e.g., Cells, Incubation, Reagent, etc.); VALUE; DESCRIPTION. 1; Control / Compound; 20 nL; Echo 655 acoustic dispenser, Greiner 1536-well solid bottom black plate. 2; Enzyme; 4 uL; BioRAPTR FRD liquid dispenser (Beckman Coulter). 3; Incubation; 15 min; room temperature. 4; Reagent; 4 uL; 2.5 uM Peptide 2 substrate. 5; Incubation; 1 hr; room temperature. 6; Detection; Fluorescence; WiewLux microplate reader (PerkinElmer), 525 nm excitation, 598/25 nm emission. NOTES (numbers refer to sequence numbers above). 1. Briefly, 20 nL DMSO, positive control ZnAc (20nM final concentration), and test compounds were transferred into a 1,536-well solid bottom black plate (789176-F, Greiner One) via Echo 655 acoustic dispenser (Beckman Coulter). For primary screens, compounds were tested at 7 concentrations, 1:3 dilution points ranging from 25 uM to 34 nM. Follow-up confirmatory screens were carried out at 11 concentrations, 1:3 dilution points from 25 uM to 0.42 nM. 2. Four uL nsP2pro enzyme mix (150 nM final concentration) in 10 mM Tris-HCl pH 8.0 with 0.01% Tween 20 assay buffer was dispensed into the plate using a BioRAPTR FRD liquid dispenser (Beckman Coulter). 3. The plate was incubated at room temperature (protected from light) for 15 min 4. Four microliter of peptide 2 substrate (2.5 uM final concentration) in assay buffer was added to the plate. 5. After 1 hour, plates were immediately read on a ViewLux high-throughput CCD imager (Exposure = 10 sec, Gain = High, Speed = Slow, Binning = 2X). The above assay was also incorporated in the NCATS HTS facility41, which allowed for robotic liquid and compound dispensing, microplate handling, and fluorescence reading.. REFERENCE: Inglese J, Shamu CE and Guy RK, Reporting data from high throughput screening of small molecule libraries, Nature Chemical Biology, 2007, 3(8): 438-441. doi.org/10.1038/nchembio0807-438.
(In general: qHTS replaces the single test concentration by a dilution series.)
On to `CCC(=O)N1CCc2cc(Br)cc(S(=O)(=O)CCC(=O)NCc3ccccc3OC)c21`, for which the “activity change, negative = inhibition” value was -13.4%.
Turning to `Cc1nc(C(=O)N2CCn3nc(Cc4ccccc4)cc3C2)cs1`, the compound was classed as inactive.
Regarding `CCOc1ccc(NC(=O)Cn2nc3n(c2=O)CCN(Cc2ccccc2C)C3=O)cc1`, the “activity change, negative = inhibition” value was -3.88%.
Still for that read-out and setting: the value for `Cc1cc(C(=O)Nc2cccc(C(F)(F)F)c2)c2c(C)nn(-c3cccc(F)c3)c2n1` was 46.5%; that for `COc1ccc(C2=Nn3c(nnc3-c3ccccc3O)SC2)cc1` was 2.77%; that for `COc1ccccc1OCCCn1c(-c2ccc(Cl)cc2)nc2ccccc2c1=O` was -10.8%.
Still for that read-out and setting: the value for `Clc1ccccc1CSc1nncn2c1cc1occc12` was -10.5%.
Still for that read-out and setting: then `COc1ccc(OC)c(NC(=O)CSC2=Nc3ccccc3C3=NC(CC(=O)NCCc4ccccc4)C(=O)N23)c1` (configuration not stated), with -8.36%; and `COc1ccc(-c2ccc3ncn(C4CC4)c(=O)c3n2)cn1`, with -5.28% [at 39.2 µM].
Consider `CCOc1ccc(NC(=O)c2c(NC(=O)Cc3ccccc3)sc3c2CCCCC3)cc1`, for which the Potency is 8.91 µM (active).
As for `O=C(CSc1oc(-c2ccc(F)cc2)nc1S(=O)(=O)c1ccc(Br)cc1)NC1CCCCC1`, the “activity change, negative = inhibition” value is -29.8%.
On to `N#Cc1ccc(NCCNCC(=O)N2CCCC2C#N)nc1` (configuration not stated), for which the “activity change, negative = inhibition” value is -15.9%.
Same read-out and setting: then `O=S(=O)(NCCc1noc(-c2ccccc2)n1)c1ccc2c(c1)OCCO2`, with -3.1%.
Turning to `C=CC1C(OC2OC(CO)C(O)C(O)C2O)OC=C(C(=O)OC)C1CC1CC(=O)CC(CCc2ccc(O)cc2)O1` (configuration not stated), the “activity change, negative = inhibition” value was 7.34% [at 10 µM].
Still for that read-out and setting: then `Cc1ccc(N2CCN(C(=O)CCc3c(C)nc4c(c3C)c(=O)n(C)c(=O)n4C)CC2)c(C)c1`, with -6.64%.
As for `O=C(Nc1nc(-c2ccccc2)cs1)c1ccncc1NS(=O)(=O)c1ccc(Cl)cc1`, the “activity change, negative = inhibition” value is 2.25%.
For the compound `CCCN=C1S/C(=C\c2ccc(OC[C@H](O)CO)c(Cl)c2)C(=O)N1c1ccccc1C`, the “activity change, negative = inhibition” value was -11.9%.
The same measure, in the same setting: the value for `CNC(=O)[C@@H](Cc1ccccc1)N1CCC[C@H]1C(=O)NCC1CC1` was -2.23% [at 39.2 µM].
`COc1cc(C(C)=O)ccc1O[C@@H]1O[C@H](CO[C@@H]2OC[C@@H](O)[C@H](O)[C@H]2O)[C@@H](O)[C@H](O)[C@H]1O`: the result was inactive.
Consider `CCOc1ccc(NC(=O)Cn2c(C)ccc(C#N)c2=O)cc1`, for which the “activity change, negative = inhibition” value is 1.17%.
For `O=C(NCc1ccc(Cl)cc1)c1cc(-c2ccc[nH]2)n[nH]1`, the Potency is 8.91 µM (active).
`COc1ccc(NC(=O)CSc2nnc(-c3nnn(-c4ccc(F)cc4)c3C)o2)cc1`: the “activity change, negative = inhibition” value was -14.4%.
Still for that read-out and setting: then `CCOc1ccc(N(CC)C(=O)C2CCN(S(=O)(=O)c3cccc4nonc34)CC2)cc1`, with -21.2%.
Same read-out and setting: then `CCc1nc(-c2ccc(OC3CCN(C(=O)Cc4c[nH]c5ccccc45)C3)cc2)no1` (configuration not stated), with -4.97%.
Regarding `CC(NC(=O)c1cc(Sc2ccc(F)cc2F)nc2ccccc12)c1ccccc1` (configuration not stated), the “activity change, negative = inhibition” value was -18.2%.
For the compound `CCCc1nc(C(=O)N2CCC3(CCCNC3)C2)cs1` (configuration not stated), the compound was classed as inactive.
Consider `Cc1noc(C)c1S(=O)(=O)N1CC(C(=O)NC2CCCCC2)C2(CCOCC2)C1` (configuration not stated), for which the “activity change, negative = inhibition” value was -2.85%.
Still for that read-out and setting: then `COc1cc(OC)cc(C(=O)NCCc2csc3nc(-c4ccccc4F)nn23)c1`, with -4.65%.
With `CCC(=O)N1CCc2cc(S(=O)(=O)NC(Cc3ccccc3)C(=O)NCc3ccc(C)cc3)ccc21` (configuration not stated), the “activity change, negative = inhibition” value is -26.4%.
Still for that read-out and setting: then `COc1ccc(Cl)cc1S(=O)(=O)N1CCC(c2ccncc2)CC1`, with -8.44%.
On to `O=C(Cc1ccccc1)Nc1sc2c(c1C(=O)Nc1ccc(Br)cc1)CCC2`, for which the “activity change, negative = inhibition” value is 12.8%.
Same read-out and setting: the value for `Cc1ccc(CN(C(=O)c2ccccc2[N+](=O)[O-])c2ccccn2)cc1` was -12.2%.
Still for that read-out and setting: the value for `COc1cc(C(CC(=O)NCCC(C)C)N2Cc3ccccc3C2=O)cc(OC)c1OC` (configuration not stated) was -20.7%.
The same measure, in the same setting: then `COc1ccc(CCNC(=O)C(=O)NCC(c2ccco2)S(=O)(=O)c2cccs2)cc1OC` (configuration not stated), with -13.2%; and `CN(Cc1ccccc1)C(=O)c1cn(C)c2ccc(S(=O)(=O)N(C)C3CCCCC3)cc2c1=O`, with -8.33%; and `COc1ccc(C2=NS(=O)(=O)N(C)C(C(=O)NC(C)c3ccccc3)=C2)cc1` (configuration not stated), with -13.3%.
Take `CC(C)(O)c1ccc2c(c1)C(=O)CC1[C@](C)(CO)CCC[C@]21C` (some centres not stated): the “activity change, negative = inhibition” value was 154%.
The same measure, in the same setting: then `CC(C)NC(=O)NCC1Cn2cccc2C(=O)N1Cc1ccccc1` (configuration not stated), with -12.1%; and `FC(F)(F)c1cc(Nc2nc3ccccc3c3nncn23)ccc1Cl`, with -5.64%.
Regarding `O=C(NCC(c1ccco1)S(=O)(=O)c1cccs1)c1ccc(F)cc1` (configuration not stated), the “activity change, negative = inhibition” value is -9.32%.
As to `COc1ccccc1CNC(=O)CN1CCCC(CO)(CC2CC2)C1` (configuration not stated), the result was inactive.
Regarding `O=C(Cn1c(=O)n(-c2ccc(F)cc2)c(=O)c2sccc21)Nc1cccc(C(F)(F)F)c1`, the compound was called inactive.
Same read-out and setting: then `Cc1cc(-c2ccc(C)c(S(=O)(=O)N3c4ccccc4CC3C)c2)on1` (configuration not stated), with “inactive”.
As to `Cc1nc(C)c(-c2ccc3ncnc(NCc4ncc[nH]4)c3c2)s1`, the compound was classed as inactive.
With `Oc1ccc2c3c1O[C@H]1c4[nH]c5c(N=C=S)cccc5c4C[C@@]4(O)[C@@H](C2)N(CC2CC2)CC[C@]314`, the compound was called inactive.
In the case of `O=c1cc(-c2cccnc2)oc2c(-c3cccc(CO)c3)nccc12`, the call was inactive.
On to `C[C@H]1CC[C@@H]2N(C1)C[C@@H]1[C@H]([C@@H](O)[C@H](O)[C@]3(O)[C@H]1C[C@@]14OC5(O)[C@@H](C[C@@H](O)[C@@H]31)[C@]4(C)CC[C@@H]5O)[C@]2(C)O`, for which the “activity change, negative = inhibition” value was 9.38% [at 10 µM].
